Results filed as inconclusive are left out. Active and inactive are the calls of the source. The calls were made as follows, unless noted: active = hit-call score of the fitted dose curve at least 0.9, where 1 is the maximum; inconclusive = response in the unintended direction; inactive = score below 0.9.
Legend:
[1] = molecular target: Androgen receptor (Homo sapiens) (UniProt P10275); assay: ATG_AR_TRANS: Attagene TRANS-FACTORIAL HepG2 Assay for human Androgen Receptor (AR) (AID 2282973); conditions: HepG2 Attagene TRANS-FACTORIAL AR reporter transcription
Method in brief: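 HepG2 cells transiently transfected with AR-Gal4 chimera and GAL4-UAS reporter units; chemical exposure 24 h. Reporter mRNA quantified by RT-PCR with fluorescent labelling and capillary electrophoresis; gain-of-signal fitted against DMSO.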

[2] = Tanguay_ZF_120hpf_MUSC: Oregon State University Tanguay Lab 120 Hour Post-fertilization zebrafish Assay for Muscle Malformation (AID 2284401; active = hit-call score of the fitted dose curve at least 0.9, where 1 is the maximum; inactive = score below 0.9)
Method in brief: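 Dechorionated Tropical 5D wild-type zebrafish embryos exposed statically from 6 to 120 hpf at 28C, one per well, in 0.64% DMSO. Muscle malformation scored present/absent by brightfield microscopy at 120 hpf, fitted against DMSO.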

Androgen receptor (Homo sapiens), sequence (P10275 whole entry, looked up, the tested form may be a part): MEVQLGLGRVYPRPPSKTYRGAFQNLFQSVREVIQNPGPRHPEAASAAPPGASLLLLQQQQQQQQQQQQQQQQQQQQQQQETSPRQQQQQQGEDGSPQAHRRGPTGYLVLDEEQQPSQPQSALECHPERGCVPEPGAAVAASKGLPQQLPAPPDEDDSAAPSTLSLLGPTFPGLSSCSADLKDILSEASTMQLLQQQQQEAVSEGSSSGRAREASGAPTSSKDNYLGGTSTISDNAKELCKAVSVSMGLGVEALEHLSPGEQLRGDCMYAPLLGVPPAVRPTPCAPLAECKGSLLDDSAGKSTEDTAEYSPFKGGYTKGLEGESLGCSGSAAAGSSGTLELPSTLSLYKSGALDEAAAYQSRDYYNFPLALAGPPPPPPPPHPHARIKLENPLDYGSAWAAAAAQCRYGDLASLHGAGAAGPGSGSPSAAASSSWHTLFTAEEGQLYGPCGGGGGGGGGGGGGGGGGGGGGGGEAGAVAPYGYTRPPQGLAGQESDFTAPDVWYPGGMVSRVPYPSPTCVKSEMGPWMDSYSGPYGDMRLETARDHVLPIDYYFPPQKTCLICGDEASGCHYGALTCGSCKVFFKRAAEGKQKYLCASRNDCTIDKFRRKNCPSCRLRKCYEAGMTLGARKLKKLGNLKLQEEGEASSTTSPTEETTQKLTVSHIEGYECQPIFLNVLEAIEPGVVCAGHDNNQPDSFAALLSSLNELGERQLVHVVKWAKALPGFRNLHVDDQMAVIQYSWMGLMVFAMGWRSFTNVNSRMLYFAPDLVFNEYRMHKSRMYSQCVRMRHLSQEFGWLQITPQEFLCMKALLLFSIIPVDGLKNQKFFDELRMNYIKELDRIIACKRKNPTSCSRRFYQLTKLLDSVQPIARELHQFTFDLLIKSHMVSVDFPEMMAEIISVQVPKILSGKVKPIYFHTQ

| Structure (SMILES) | outcome [1] | outcome [2] |
| --- | --- | --- |
| NC(=O)C(F)(F)C(F)(F)C(F)(F)F | inactive | inactive |
| O=C(O)C(F)(F)C(F)(F)C(F)(F)OC(F)(F)F | inactive | inactive |
| NCC(F)(F)C(F)(F)C(F)(F)C(F)(F)F | inactive | inactive |
| OCC(F)(F)C(F)(F)C(F)(F)C(F)(F)C(F)(F)C(F)F | inactive | inactive |
| CCO[Si](CCC(F)(F)C(F)(F)C(F)(F)C(F)(F)C(F)(F)C(F)(F)F)(OCC)OCC | inactive | inactive |
| C[N+](C)(C)CCCNS(=O)(=O)C(F)(F)C(F)(F)C(F)(F)C(F)(F)C(F)(F)C(F)(F)C(F)(F)C(F)(F)F | inactive | inactive |
| C=CC(=O)OCCC(F)(F)C(F)(F)C(F)(F)C(F)(F)F | inactive | inactive |
| O=C(O)C(F)(F)OC(F)(F)C(F)(F)OC(F)(F)C(F)(F)OC(F)(F)C(F)(F)C(F)(F)C(F)(F)F | inactive | inactive |
| O=C(CC(=O)C(F)(F)C(F)(F)F)C(F)(F)F | inactive | inactive |
| O=C(O)C(F)(F)C(F)(F)C(F)F | inactive | inactive |
| OC(O)(C(F)C(O)(O)C(F)(F)F)C(F)(F)F | inactive | inactive |
| O=C(Cl)C(F)(F)C(F)(F)C(F)(F)C(=O)Cl | inactive | inactive |
| O=C(O)C(F)(F)C(F)(F)C(F)(F)C(F)(F)F | inactive | inactive |
| O=P(O)(O)OCCC(F)(F)C(F)(F)C(F)(F)C(F)(F)C(F)(F)C(F)(F)F | inactive | inactive |
| FC(F)(F)COC(OCC(F)(F)F)OCC(F)(F)F | inactive | inactive |
| FC1CC(F)(F)C(F)(F)C1(F)F (stereo not drawn) | inactive | inactive |
| CCCCCCCCC(F)(F)C(F)(F)C(F)(F)C(F)(F)C(F)(F)C(F)(F)F | inactive | inactive |
| OCC(F)(F)C(F)(F)C(F)(F)C(F)F | inactive | inactive |
| NC(O)(C(F)(F)F)C(F)(F)F | inactive | inactive |
| NC(=O)C(F)(F)C(F)(F)C(F)(F)C(F)(F)C(N)=O | inactive | inactive |
| C=CC(F)(F)C(F)(F)C(F)(F)C(F)(F)C(F)(F)C(F)(F)C(F)(F)C(F)(F)C=C | inactive | inactive |
| CO[Si](C)(CCC(F)(F)C(F)(F)C(F)(F)C(F)(F)C(F)(F)C(F)(F)F)OC | inactive | inactive |
| C=C(C)C(=O)OCCC(F)(F)C(F)(F)C(F)(F)C(F)(F)C(F)(C(F)(F)F)C(F)(F)F | inactive | inactive |
| FC(F)(F)C(F)(F)C(F)(F)C(F)(F)C(F)(F)C(F)(F)C(F)(F)I | inactive | inactive |

— PubChem BioAssay (EPA / NIEHS)
